Consider 1 sequence from paper PMC7862700, “An all-to-all approach to the identification of sequence-specific readers for epigenetic DNA modifications on cytosine”.

What all share (test): DAPPL (digital affinity profiling via proximity ligation, sequencing); 10 mM Tris-HCl pH 7.5, 50 mM NaCl, 1 mM DTT, 4% glycerol, room temperature, 30 min; GST-TFs on glutathione beads, 16-mer random dsDNA library, 0.1% formaldehyde crosslink after washing; high values mean tight binding
Common to all, as to settings: protein: recombinant; tags: N-terminal GST; dsDNA, one strand shown

For one test, the target named is T1, GABPA (Homo sapiens, UniProt Q06546 1-454).
T1 sequence: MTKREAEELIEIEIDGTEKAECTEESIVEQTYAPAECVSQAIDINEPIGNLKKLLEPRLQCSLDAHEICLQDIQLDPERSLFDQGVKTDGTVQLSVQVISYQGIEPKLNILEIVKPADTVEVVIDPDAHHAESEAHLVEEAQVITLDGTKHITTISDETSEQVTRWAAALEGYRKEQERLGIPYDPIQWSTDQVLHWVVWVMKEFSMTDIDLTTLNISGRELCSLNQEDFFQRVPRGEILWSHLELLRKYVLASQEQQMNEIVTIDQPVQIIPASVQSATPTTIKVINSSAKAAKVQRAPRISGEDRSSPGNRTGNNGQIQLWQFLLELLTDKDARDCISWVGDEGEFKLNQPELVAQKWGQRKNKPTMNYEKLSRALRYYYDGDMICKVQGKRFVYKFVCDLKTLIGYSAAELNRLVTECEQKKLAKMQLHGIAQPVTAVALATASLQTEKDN
An outline of the steps:
(§1)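 Each value of binding signal is a hexamer's read frequency for a factor divided by the same hexamer's frequency in the tag-only sample. Barcoded, bead-captured GST fusions of human transcription factors made in yeast were pooled with that sample and incubated with 200 nmole of a random double-stranded 16-mer DNA library in Tris/NaCl/DTT/glycerol buffer at room temperature for 30 min. Washing, 0.1% formaldehyde crosslinking, proximity ligation, PCR and Illumina NextSeq500 sequencing followed.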

Another test has as its target T2, ERG (Homo sapiens, UniProt P11308 1-479).
T2 sequence: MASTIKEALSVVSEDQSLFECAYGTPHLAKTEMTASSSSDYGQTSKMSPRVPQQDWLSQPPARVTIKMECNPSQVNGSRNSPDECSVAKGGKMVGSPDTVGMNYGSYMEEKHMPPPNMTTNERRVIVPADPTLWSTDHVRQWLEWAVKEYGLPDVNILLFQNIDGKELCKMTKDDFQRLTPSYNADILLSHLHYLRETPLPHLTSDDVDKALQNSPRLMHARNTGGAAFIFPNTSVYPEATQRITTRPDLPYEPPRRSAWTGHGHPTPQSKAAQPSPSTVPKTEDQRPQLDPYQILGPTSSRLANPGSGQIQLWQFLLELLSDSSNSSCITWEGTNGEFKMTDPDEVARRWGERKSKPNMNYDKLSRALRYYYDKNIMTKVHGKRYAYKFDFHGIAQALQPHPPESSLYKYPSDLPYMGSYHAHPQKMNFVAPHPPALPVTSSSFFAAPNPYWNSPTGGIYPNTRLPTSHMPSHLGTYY
A digest of the protocol:
as §1

The target of a further test is ELF1 (Homo sapiens, UniProt P32519 1-619). A digest of the protocol:
as §1

In a further test the target is T3, EHF (Homo sapiens, UniProt Q9NZC4 1-300).
T3 sequence: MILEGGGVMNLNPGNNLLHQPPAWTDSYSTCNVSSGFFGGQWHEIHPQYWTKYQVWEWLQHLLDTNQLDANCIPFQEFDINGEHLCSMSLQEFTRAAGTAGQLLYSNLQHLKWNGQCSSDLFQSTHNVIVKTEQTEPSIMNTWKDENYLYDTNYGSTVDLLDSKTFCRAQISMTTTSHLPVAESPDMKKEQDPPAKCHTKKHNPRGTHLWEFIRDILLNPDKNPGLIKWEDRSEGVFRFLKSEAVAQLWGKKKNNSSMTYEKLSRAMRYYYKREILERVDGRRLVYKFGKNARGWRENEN
An outline of the steps:
as §1

Another test addresses T4, SPIC (Homo sapiens, UniProt Q8N5J4 1-248).
T4 sequence: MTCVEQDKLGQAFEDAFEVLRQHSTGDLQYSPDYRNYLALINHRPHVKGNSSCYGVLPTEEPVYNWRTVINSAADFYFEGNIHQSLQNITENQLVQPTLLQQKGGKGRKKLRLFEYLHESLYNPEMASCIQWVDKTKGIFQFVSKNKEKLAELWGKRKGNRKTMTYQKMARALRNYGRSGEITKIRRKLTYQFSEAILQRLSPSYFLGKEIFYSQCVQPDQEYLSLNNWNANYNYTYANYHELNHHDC
An outline of the steps:
as §1

For another test, the target named is ELF4 (Homo sapiens, UniProt Q99607 1-663). A digest of the protocol: as §1
The target in a further test is T5, ELK4 (Homo sapiens, UniProt P28324-2 1-405).
T5 sequence: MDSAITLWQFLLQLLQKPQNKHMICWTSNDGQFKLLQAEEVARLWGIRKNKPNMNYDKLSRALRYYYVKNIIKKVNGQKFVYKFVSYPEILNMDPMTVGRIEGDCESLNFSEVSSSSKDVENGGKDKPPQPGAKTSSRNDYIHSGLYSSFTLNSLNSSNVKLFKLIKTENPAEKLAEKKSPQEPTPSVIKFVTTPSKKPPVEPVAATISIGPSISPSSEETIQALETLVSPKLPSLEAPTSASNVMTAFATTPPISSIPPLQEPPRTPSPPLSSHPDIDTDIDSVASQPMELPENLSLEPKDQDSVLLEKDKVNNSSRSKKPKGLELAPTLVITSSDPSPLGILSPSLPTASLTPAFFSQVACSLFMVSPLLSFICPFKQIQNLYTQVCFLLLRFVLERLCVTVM
A digest of the protocol: as §1

For the next test, the target named is T6, ELF3 (Homo sapiens, UniProt P78545 1-371).
T6 sequence: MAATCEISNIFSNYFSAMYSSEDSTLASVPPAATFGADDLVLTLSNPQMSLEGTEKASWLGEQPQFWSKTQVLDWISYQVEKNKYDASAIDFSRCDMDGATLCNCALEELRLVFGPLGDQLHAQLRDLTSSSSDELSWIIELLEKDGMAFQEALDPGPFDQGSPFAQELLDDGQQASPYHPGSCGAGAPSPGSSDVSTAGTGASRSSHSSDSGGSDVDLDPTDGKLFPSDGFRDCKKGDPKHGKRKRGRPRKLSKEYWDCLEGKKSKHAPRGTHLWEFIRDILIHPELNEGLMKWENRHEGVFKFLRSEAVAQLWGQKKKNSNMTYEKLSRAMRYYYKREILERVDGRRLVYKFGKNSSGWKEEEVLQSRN
A digest of the protocol:
as §1

The target in another test is T7, ETV3L (Homo sapiens, UniProt Q6ZN32 1-361).
T7 sequence: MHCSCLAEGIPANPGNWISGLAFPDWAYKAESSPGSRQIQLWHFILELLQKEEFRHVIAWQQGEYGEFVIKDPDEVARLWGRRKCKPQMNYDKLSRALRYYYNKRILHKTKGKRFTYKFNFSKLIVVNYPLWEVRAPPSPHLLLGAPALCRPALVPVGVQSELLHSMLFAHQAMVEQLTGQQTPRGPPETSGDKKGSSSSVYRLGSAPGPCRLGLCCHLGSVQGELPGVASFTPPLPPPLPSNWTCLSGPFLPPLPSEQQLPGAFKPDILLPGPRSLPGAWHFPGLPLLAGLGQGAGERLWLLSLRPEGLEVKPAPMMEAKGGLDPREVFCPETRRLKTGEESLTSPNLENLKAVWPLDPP
An outline of the steps:
as §1

A further test concerns the target T8, ETS2 (Homo sapiens, UniProt P15036 1-469).
T8 sequence: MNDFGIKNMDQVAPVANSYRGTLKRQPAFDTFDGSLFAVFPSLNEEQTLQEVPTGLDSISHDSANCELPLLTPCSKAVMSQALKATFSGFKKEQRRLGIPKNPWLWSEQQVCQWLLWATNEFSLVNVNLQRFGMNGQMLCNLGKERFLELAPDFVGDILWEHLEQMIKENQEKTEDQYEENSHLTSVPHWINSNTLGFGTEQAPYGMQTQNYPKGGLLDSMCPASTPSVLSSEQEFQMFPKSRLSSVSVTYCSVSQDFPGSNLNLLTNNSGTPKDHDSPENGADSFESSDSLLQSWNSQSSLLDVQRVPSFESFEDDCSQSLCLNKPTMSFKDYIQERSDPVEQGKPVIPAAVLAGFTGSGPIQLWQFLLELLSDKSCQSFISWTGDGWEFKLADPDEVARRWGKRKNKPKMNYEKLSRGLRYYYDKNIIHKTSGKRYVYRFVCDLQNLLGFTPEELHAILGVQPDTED
An outline of the steps: as §1

A further test concerns the target T9, SPDEF (Homo sapiens, UniProt O95238 1-335).
T9 sequence: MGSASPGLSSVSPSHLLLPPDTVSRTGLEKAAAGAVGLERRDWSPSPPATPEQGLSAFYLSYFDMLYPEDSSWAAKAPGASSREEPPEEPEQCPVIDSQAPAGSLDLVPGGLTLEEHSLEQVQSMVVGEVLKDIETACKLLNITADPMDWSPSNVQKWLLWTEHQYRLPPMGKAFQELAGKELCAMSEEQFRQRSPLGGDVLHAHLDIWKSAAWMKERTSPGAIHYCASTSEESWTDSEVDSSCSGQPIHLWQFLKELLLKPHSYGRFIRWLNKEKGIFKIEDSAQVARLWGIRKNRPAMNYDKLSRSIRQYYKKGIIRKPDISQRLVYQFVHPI
An outline of the steps: as §1

A further test deals with T10, ETV7 (Homo sapiens, UniProt Q9Y603 1-341).
T10 sequence: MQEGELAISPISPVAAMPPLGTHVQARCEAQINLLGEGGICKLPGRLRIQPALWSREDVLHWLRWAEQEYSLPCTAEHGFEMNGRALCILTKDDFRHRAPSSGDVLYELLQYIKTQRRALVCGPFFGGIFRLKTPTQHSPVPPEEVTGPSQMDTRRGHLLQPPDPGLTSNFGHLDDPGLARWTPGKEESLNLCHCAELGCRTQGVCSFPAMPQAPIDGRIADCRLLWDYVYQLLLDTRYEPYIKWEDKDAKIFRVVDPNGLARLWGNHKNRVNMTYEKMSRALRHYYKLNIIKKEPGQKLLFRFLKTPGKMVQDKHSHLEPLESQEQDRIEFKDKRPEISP
A digest of the protocol: as §1

The next test concerns the target T11, ETV3 (Homo sapiens, UniProt P41162-2 1-143).
T11 sequence: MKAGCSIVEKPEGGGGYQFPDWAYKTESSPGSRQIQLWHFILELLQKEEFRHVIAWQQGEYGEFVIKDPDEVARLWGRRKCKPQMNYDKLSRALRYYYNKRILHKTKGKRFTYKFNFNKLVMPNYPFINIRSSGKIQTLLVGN
A digest of the protocol:
as §1

The target in the next test is ETV6 (Homo sapiens, UniProt P41212 1-452). An outline of the steps:
as §1

Chain of ELF1 (P32519 whole entry): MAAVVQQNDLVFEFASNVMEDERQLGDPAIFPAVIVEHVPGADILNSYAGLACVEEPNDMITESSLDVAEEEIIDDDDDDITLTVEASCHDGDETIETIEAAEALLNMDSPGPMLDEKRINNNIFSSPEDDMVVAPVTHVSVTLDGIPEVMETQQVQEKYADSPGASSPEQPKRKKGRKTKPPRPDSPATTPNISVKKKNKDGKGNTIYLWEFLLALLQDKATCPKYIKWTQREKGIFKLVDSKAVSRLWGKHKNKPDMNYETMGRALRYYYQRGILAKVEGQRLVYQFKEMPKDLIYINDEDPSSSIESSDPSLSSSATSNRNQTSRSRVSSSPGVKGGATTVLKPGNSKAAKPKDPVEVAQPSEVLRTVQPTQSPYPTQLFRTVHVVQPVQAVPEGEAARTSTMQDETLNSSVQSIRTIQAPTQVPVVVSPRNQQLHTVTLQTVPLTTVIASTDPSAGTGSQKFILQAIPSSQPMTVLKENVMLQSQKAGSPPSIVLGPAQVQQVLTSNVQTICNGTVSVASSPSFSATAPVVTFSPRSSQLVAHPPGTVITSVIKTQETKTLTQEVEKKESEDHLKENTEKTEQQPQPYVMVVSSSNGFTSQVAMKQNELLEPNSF
Chain of ETV6 (P41212 whole entry): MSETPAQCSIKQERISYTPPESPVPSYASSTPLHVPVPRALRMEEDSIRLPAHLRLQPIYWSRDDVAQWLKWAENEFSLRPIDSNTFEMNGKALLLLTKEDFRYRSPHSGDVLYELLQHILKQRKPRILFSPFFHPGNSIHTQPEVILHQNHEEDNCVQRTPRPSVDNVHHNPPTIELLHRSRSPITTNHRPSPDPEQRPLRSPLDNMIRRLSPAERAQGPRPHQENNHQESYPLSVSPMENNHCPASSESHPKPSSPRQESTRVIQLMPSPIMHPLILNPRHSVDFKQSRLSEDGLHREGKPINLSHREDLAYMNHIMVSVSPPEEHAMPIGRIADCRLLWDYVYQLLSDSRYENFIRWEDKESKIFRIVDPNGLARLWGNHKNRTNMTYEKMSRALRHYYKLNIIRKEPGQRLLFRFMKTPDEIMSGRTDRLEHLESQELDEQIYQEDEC
Chain of ELF4 (Q99607 whole entry): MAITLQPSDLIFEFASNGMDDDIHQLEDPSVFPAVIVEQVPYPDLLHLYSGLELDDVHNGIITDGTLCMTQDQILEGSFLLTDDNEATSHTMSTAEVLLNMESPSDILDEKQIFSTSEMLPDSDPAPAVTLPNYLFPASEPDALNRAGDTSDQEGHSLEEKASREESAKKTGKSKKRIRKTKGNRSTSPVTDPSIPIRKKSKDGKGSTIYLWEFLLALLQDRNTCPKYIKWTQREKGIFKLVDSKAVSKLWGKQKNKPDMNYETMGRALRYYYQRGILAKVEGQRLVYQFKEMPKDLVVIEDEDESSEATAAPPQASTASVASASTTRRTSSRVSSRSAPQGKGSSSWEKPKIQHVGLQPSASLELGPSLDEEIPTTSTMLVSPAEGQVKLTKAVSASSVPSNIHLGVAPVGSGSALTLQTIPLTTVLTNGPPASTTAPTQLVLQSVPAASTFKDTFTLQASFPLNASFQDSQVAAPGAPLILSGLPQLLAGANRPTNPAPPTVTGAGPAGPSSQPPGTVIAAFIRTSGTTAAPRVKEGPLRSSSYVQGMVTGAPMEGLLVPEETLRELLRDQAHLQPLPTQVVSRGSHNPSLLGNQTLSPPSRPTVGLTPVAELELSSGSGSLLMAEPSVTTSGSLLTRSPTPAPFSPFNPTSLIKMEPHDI

On to CATGCG, for which the binding signal with GABPA was 1.06 fold enrichment (6-mer frequency, TF over GST control); in the test with ERG it was 1.03 fold enrichment (6-mer frequency, TF over GST control); with ELF1, 1.07 fold enrichment (6-mer frequency, TF over GST control); with EHF, 1.06 fold enrichment (6-mer frequency, TF over GST control); with SPIC it was 1 fold enrichment (6-mer frequency, TF over GST control); with ELF4, 1.02 fold enrichment (6-mer frequency, TF over GST control). Also, the binding signal with ELK4 was 1.11 fold enrichment (6-mer frequency, TF over GST control); with ELF3 it was 1.29 fold enrichment (6-mer frequency, TF over GST control); with ETV3L it was 1.01 fold enrichment (6-mer frequency, TF over GST control); in the test with ETS2 it was 1 fold enrichment (6-mer frequency, TF over GST control); with SPDEF, 1.01 fold enrichment (6-mer frequency, TF over GST control); in the test with ETV7, 1.21 fold enrichment (6-mer frequency, TF over GST control). The binding signal with ETV3 was 1.03 fold enrichment (6-mer frequency, TF over GST control); with ETV6 it was 1.16 fold enrichment (6-mer frequency, TF over GST control).
